Laboratory results taken from PubChem BioAssay AID687014 (The Scripps Research Institute Molecular Screening Center, 2013).
Several values for one entry are separate records, joined by “and”; a condition that tells them apart may be missing. Equal values may be shown once. The whole screen tested about 370,000 compounds, of which about 6,800 (1.8%) were called active. This is one part of a sample in which actives are shown more often than they occur. Unmarked numbers belong to inactive results.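 The calls were made as follows: active = activation above a cutoff set at the mean of all screened compounds plus 3 SD (cut at about 10% in these data); inactive = the rest.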

tested on: Nuclear hormone receptor DAF-12 (Heterodera glycines), GAL4 fusion; test: hgDAF-12 GAL4 fusion reporter activation – cell-based, luminescence, HEK293, UAS-luciferase, primary screen (AID 687014); details: HEK293 GAL4-hgDAF12 UAS-luciferase reporter, agonist luminescence; at 6.8 µM; stronger effect = higher value; normalized to butyrate control;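 also: 0% = DMSO wells and 100% = sodium butyrate wells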

Row | Structure (SMILES) | activation
1 | Cc1nc2nc[nH]n2c(=O)c1C/C=C/c1ccccc1 | -0.77%
2 | CCOC(=O)C1=C(C(=O)OCC)C2N(Cc3ccc(C#N)cc3)c3ccccc3[C@@]23C[C@@H](C(=O)OC)N(S(=O)(=O)c2ccc(F)cc2)C3=N1 (some centres undefined) | 2.34%
3 | O=C(CNC(=O)c1ccccc1F)c1ccc(Br)cc1 | 11.4% (active)
4 | CCCc1cc(=O)[nH]c2nnc(SCC(=O)Nc3nnc(SCC)s3)n12 | 1.68%
5 | CCN(CC(=O)NCCc1ccccc1)S(=O)(=O)c1ccc(C)cc1 | -0.97%
6 | COC(=O)[C@H](C(C)C)N(CCc1cn(Cc2ccccc2)nn1)S(=O)(=O)c1ccc(F)cc1Br | -2.66%
7 | Fc1cc(F)c2nc(N3CCOCC3)sc2c1 | 11.6% (active)
8 | Nc1[nH]c(C(=O)c2ccccc2)c(-c2ccc(Cl)cc2Cl)c1C(=O)c1ccccc1 | 0.29%
9 | COC(=O)C1CN(Cc2cn(Cc3ccc(F)cc3)nn2)CCS(=O)(=O)N1Cc1ccc(Cl)cc1 (centres undefined) | -1.71%
10 | CCCN1C(=O)c2[nH]nc(-c3ccccc3)c2C1c1ccccc1 (centres undefined) | -0.37%
11 | O=C(CSc1nc2ccccc2o1)N/N=C/c1ccccc1C(=O)O | 1.68%
12 | O=C(N/N=C/c1ccc(O)c(O)c1)C1c2ccccc2Oc2ccccc21 | -0.99%
13 | CCCCNC(=O)C[C@H]1C(=O)N(Cc2ccc(OC)cc2)C2=CCCC[C@@]21C(=O)OCC | -2.38%
14 | CCOC(=O)N1CCN(S(=O)(=O)c2ccc(C(=O)Nc3ccc(F)cc3F)cc2)CC1 | 3.94%
15 | CC(C)Oc1ccc(C(=O)NCC(=O)Nc2ccc3c(c2)CCC3)cc1 | 2.22%
16 | CN1OC[C@@H]2CN[C@H](c3ccc(-c4ccccc4)cc3)C[C@@H]21 | 10.5% (active)
17 | CN(C)C(=O)N1CCN(C(=O)[C@@H](Cc2ccccc2)NC(=O)[C@H]2O[C@@H](n3ccc(N)nc3=O)[C@H](O)[C@@H]2O)CC1 | 1.19%
18 | Brc1ccc(COCCc2cn(Cc3ccccc3)c3ccccc23)cc1 | 0.93%
19 | Cc1nonc1C(=O)N/N=C/c1ccc(O)cc1 | 10.9% (active)
20 | CC(C)(C)C1CCC(=NNC(=O)c2cc(-c3ccccc3)n[nH]2)CC1 (centres undefined) | 6.27%
21 | O=C(Nc1ccc2c(c1)CCC2)c1ccc(Br)s1 | 19.2% (active)
22 | Cc1cc(NC(=O)CSc2nnnn2-c2ccc(F)cc2)no1 | 1.39%
23 | COc1cc(NC(=O)CN(C)S(=O)(=O)c2ccc3nc(C)sc3c2)cc(OC)c1 | -1.83%
24 | COCCNC(=O)Nc1ccc2nc(-c3ccco3)c(-c3ccco3)nc2c1 | -6.29%
25 | Brc1ccc2nc(N3CCCC3)sc2c1 | 14.3% (active)
26 | O=C(Nc1ccc2c(c1)OCO2)c1sc2cc(Cl)ccc2c1Cl | -1.79%
27 | Cc1ccc(NC(=O)c2cc(C)nn2-c2ccccc2)c(C)c1 | -1.76%

Row | Structure (SMILES) | activation
28 | O=C(Nc1ccccc1)O/N=C1/CCCc2occc21 | 1.6%
29 | CC1=C(C(=O)N2CCOCC2)CC(CC(=O)NCCCN(C)C)C(=O)N1Cc1ccc(C(C)(C)C)cc1 (centres undefined) | 1.86%
30 | COC(=O)c1ccc(CN2C(=O)[C@]3(OCCC=C[C@H]3C)c3c(Br)cccc32)cc1 | 4.21%
31 | Cc1cccc(Nc2nc(-c3ccccc3)cs2)n1 | 18.8% (active)
32 | O=C(O)c1ccc(N=NN2CCOCC2)cc1 | 10.6% (active)
33 | Cc1ccc(NC(=O)CN2CCC(C(N)=O)CC2)cc1[N+](=O)[O-] | 0.92%
34 | CCOC(=O)c1c(Cc2ccc(Cl)cc2)c[nH]c1C | 12.8% (active)
35 | NC(=O)c1c(NC(=O)c2ccccc2)sc2c1CCCC2 | 13.5% (active)
36 | CCn1c(=O)n2n(c1=O)[C@@]1(C=C3CCCC[C@H]32)N=C(NC(=O)c2ccccc2)N(Cc2ccccc2)[C@H]1Cc1ccccc1 | -2.77%
37 | Cc1nn2c3cc(N4CCOCC4)ccc3nc2c2ccccc12 | 11.4% (active)
38 | O=C(Nc1cccc(O)c1)c1ccc(C(=O)c2ccccc2)o1 | 15.9% (active)
39 | CC(=O)c1cc(-c2ccc3ccccc3c2)c(=O)n2c1CCC2 | 0.58%
40 | Cc1ccc(-n2c(SCC(=O)Nc3cccc4ccccc34)nnc2-c2ccco2)cc1 | -1.7%
41 | C/C=C/c1ccc(OCCOc2ccc(C=O)cc2OC)c(OC)c1 | 1.06%
42 | Cc1cc(C)nc(NC(=S)N2CCN(c3ccc(C(F)(F)F)cn3)CC2)c1 | -6.42%
43 | CC(C)C(=O)Nc1c(C(=O)c2ccc(F)cc2)oc2ccccc12 | -0.79%
44 | CC(=O)NC(c1ccccc1)c1nc(-c2cccc(C(C)C)c2)cs1 (centres undefined) | 1.94%
45 | C=CCN1C(=O)[C@@H](CC(=O)NCC2CCCCC2)[C@]2(C(=O)OC)CCCCC=C12 | 2.02%
46 | O=C(CSc1nnc(COc2ccccc2)n1-c1ccc(Cl)cc1)Nc1ccc2c(c1)OCO2 | -1.26%
47 | COc1cccc(C(=O)Nc2ccc3nc4n(c(=O)c3c2)CCCCC4)c1 | 4.15%
48 | O=C(OCC(=O)N1CCOCC1)c1ccc2ccccc2c1 | 4.48%
49 | COc1cccc(C(O)c2nc(-c3ccc(C)c(C)c3)cs2)c1 (centres undefined) | -0.02%
50 | CC(=O)c1ccc(S(=O)(=O)NCC2CCN(C(=O)C(=O)c3cccs3)CC2)cc1 | -0.16%
51 | CC(=O)Nc1ccc(NC(=S)NC(=O)c2ccc([N+](=O)[O-])c(C)c2)cc1 | -2.56%
52 | COc1cccc(CNC(=O)Cn2c(=O)oc3cc(S(=O)(=O)N4CCCCC4)ccc32)c1 | -2.85%
53 | COc1ccc(NCc2nnc(SCc3ccccc3)n2-c2ccc(OC)cc2)cc1 | 1.53%
54 | COc1cccc(/C=C/C(=O)Nc2ccc3c(c2)OCCO3)c1 | 16.9% (active)

Row | Structure (SMILES) | activation
55 | C=CCN1C(=O)[C@H](CC(=O)N2CCN(C(=O)OCC)CC2)[C@@]2(C(=O)OCC)CCCC=C12 | 0.53%
56 | COC(=O)[C@]12C[C@H](CC(=O)NCc3ccc(OC)c(OC)c3)C(=O)N(Cc3ccccc3)C1=C[C@H](C(C)C)O[C@@H]2C1CC1 | -0.64%
57 | CCOc1ccc(N(CC(=O)Nc2c(C)n(C)n(-c3ccccc3)c2=O)S(=O)(=O)c2ccc(Cl)s2)cc1 | 8.38%
58 | CC(=O)C1=C(C)N(Cc2ccccc2)C(=S)NC1c1cccc(Br)c1 (centres undefined) | -0.58%
59 | C[C@@H]1CN([C@@H](C)CO)C(=O)c2cccc(NC(=O)Nc3cccc4ccccc34)c2O[C@H]1CN(C)S(=O)(=O)c1ccccc1F | -4.71%
60 | Cc1ccc(-n2c(SCC(=O)Nc3ccc(S(=O)(=O)Nc4nccs4)cc3)nnc2-c2ccncc2)cc1 | -0.9%
61 | COc1ccc(N2CCN(C(=S)Nc3ccc(S(N)(=O)=O)cc3)CC2)cc1 | -4.74%
62 | COc1ccc(-c2cc3n(n2)CCc2nc4ccccc4n2-3)cc1 | 1.57%
63 | O=C(NCCCN1CCN(c2ccccc2F)CC1)C1CCC(=O)N1C1CCCCC1 (centres undefined) | 0.6%
64 | COC(=O)[C@@]12CCCCC3=C1N(CCC3)C(=O)[C@H]2CC(=O)NCc1cccc2ccccc12 | -3.73%
65 | O=C(Nc1cc(Cl)cc(Cl)c1)OCCN1CCCC12CCC(c1ccccc1)CC2 (centres undefined) | -0.4%
66 | O=C(NCCCn1ccnc1)c1cc(Br)c(Br)s1 | 1.27%
67 | O=C(Nc1ccc(S(=O)(=O)N2CCc3ccccc3C2)cc1)c1ccccc1 | -0.73%
68 | COc1ccc(-c2cc(C3CCN(c4ncccc4[N+](=O)[O-])CC3)[nH]n2)cc1 | -1.82%
69 | Cc1ccc2c(c1)N(CC(=O)NCCc1ccc(Cl)cc1)C(=O)c1cccnc1O2 | 0.09%
70 | S=c1[nH]nc(Nc2ccccc2)s1 | -0.56%
71 | CN(C)Cc1cn(-c2ccc(-c3noc4c3C(=O)N(CC(=O)N3CCOCC3)CC4)cc2)nn1 | -1.17%
72 | O=C(O)Cc1csc(-c2cccc(Oc3ccccc3)c2)n1 | 2.98% and 2.42%
73 | COc1ccc(-n2c(SCC(=O)Nc3ccc4c(c3)OCCO4)nnc2-c2ccc(Cl)cc2)cc1 | -1.31%
74 | O=C(c1ccco1)N1CCN=C1SCc1cccc(Cl)c1 | -5.1%
75 | COc1ccc([C@H]2OC(=O)C[C@H]2C(=O)N2CCN(c3ccccc3F)CC2)cc1OC | 0.07%
76 | COc1ccc(C(C)(NC(C)=O)c2nc(-c3ccc(S(C)(=O)=O)cc3)cs2)cc1 (centres undefined) | -0.04%
77 | O=C(Nc1ccc(Br)cn1)c1ccc([N+](=O)[O-])cc1Cl | 11.7% (active)
78 | O=C(Cc1ccccc1)Nc1ccc(C(=O)Nc2ccccc2C(=O)O)cc1 | 0.23%
79 | Cn1cc[n+](C)c1COc1ccc(C=O)cc1 | 1%
